Assay outcomes as filed in PubChem.
HCMV inh: blocks human cytomegalovirus replication; HFF cells, HCMV-luciferase reporter, 72 h; stronger effect = lower value; actives 4.5% (n = 410,000); activity change, negative = inhibition, % at 57.5 µM; AID 1259415; in the data active = activity change below about -60%; inconclusive = no clear call, values can overlap the other calls; inactive = above about -39%
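Two compound doses tested in HFFs infected with HCMV-luciferase, MOI 1 PFU/cell, 72 h at 37C. Lysate luminescence read with OneGlo; data normalized against buffer-only and 10uM Salinomycin inhibitor controls.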
HCV inh: inhibitors of hepatitis C virus infection; Huh7.5.1 HCVcc-Cre infection, luciferase reporter, 44 h; Potency, µM (highest dose often 41.8 µM), for inactives: top-dose activity change, negative = inhibition, actives largely listed as inhibitors; actives 3.4% (n = 340,000); active = well fitted inhibition curve with a large enough effect; inconclusive = small, poorly fitted or top-dose-only effect, or another doubt; inactive = no such curve, though single readings can be large or run the other way; note: potency is the fitted concentration of half-maximal effect
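Infectious HCV cell culture screen: compound-treated cells (1,000/well, pre-plated 4 h) are infected with HCVcc-Cre at roughly 0.5 moi and grown 44 h. Infection is quantified by luciferase signal after 15 min substrate incubation at room temperature.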
VACV Venus inh: vaccinia inhibition (Venus reporter). Vaccinia virus Venus reporter expression, fluorescence. actives 0.46% (n = 330,000). Potency, µM (series often up to 36.5 µM), inactives show at the highest dose activity change, negative = inhibition, most hits filed as inhibitors; calls by dose curve; tested in A549 cells; note: potency is the fitted concentration of half-maximal effect; nearly all actives have a fitted effect of over 30% in size
Vaccinia mCherry: vaccinia inhibition (mCherry reporter); Vaccinia virus mCherry reporter infection, fluorescence; Potency, µM (series often up to 36.5 µM), for the others: at the top dose activity change, negative = inhibition, hits mostly inhibitors; actives 0.63% (n = 310,000); AID 720579; calls by dose curve; tested in A549 cells; note: potency is the fitted concentration of half-maximal effect; nearly all actives have a fitted effect of over 35% in size
FMDV antiviral: antivirals against foot and mouth disease virus; FMDV antiviral cell-based qHTS; actives 1.2% (n = 410,000); AID 1159524; Potency, µM (series often up to 57.9 µM), for inactives: top-dose activity change, negative = inhibition, usual class: inhibitors; calls by dose curve; tested in HEK293T cells; note: read-out not given here; potency is the fitted concentration of half-maximal effect; nearly all actives have a fitted effect of over 45% in size
An asterisk follows results filed as active; i = inactive; ? = inconclusive; / = no result shown; ! = not confirmed by another sample; [ ] = dose if it differs, or a comment. Hits are enriched below; roughly 7.3% of the tested compounds scored in any of these assays. % is set by controls: 0 for no effect and ±100 for the full control effect.

SMILES	HCMV inh	HCV inh	VACV Venus inh	Vaccinia mCherry	FMDV antiviral
COc1cc(Cl)c(C)cc1NC(=O)c1ccccc1NC(=O)CN1CCN(c2ccccn2)CC1	-95*	?	/	/	-29%
CCOc1ccc(N2CC(NC(=O)C(=O)c3c[nH]c4ccccc34)CC2=O)cc1 (configuration not stated)	149	/	-9%	-2%	-14%
COc1ccc(CCNC(=O)c2ccc(CN3CCC(Cc4ccccc4)CC3)cc2)cc1OC	-1	?	-7%	-8%	?
COc1ccc(CN2CC(C(=O)NCc3ccc4c(c3)OCO4)CC2=O)cc1 (configuration not stated)	-14	-15%	/	/	-11%
COc1ccc(N2CCN(CCCN)CC2)cc1	19	10µM*	6%	-8%	-19%
COc1ccc(CCN2C(=O)C3C4C=CC(C3C2=O)C2C(=O)N(CCc3ccc(OC)c(OC)c3)C(=O)C42)cc1OC (configuration not stated)	-94*	4.5µM*	/	/	?
CCNC(=O)[C@@H]1[C@@H](CO)[C@@H]2Cn3c(cccc3=O)[C@@H]2N1Cc1cccc(F)c1	17	/	/	/	/
CCCCN(CC)c1nc(-c2ccncc2)nc2ccccc12	-95*	5.6µM*	-26%	-28%	25µM*
O=C1C=C(NCc2ccccc2)c2ccccc2C1=O	-84*	?	11µM*	?	-16%
c1ccc2c(c1)nc(Nc1ccc3c(c1)OCO3)c1nnnn12	-78*	12%	-4%	/	-21%
CC[C@]12c3[nH]c4ccc(Cl)cc4c3CCN1C(=O)[C@@H](CC(=O)NCc1cccc(C(F)(F)F)c1)C[C@@H]2C(=O)N1CCN(C(=O)C2CC2)CC1	-20	35µM*	?	i	?
O=C(Nc1cc(Cl)ccc1O)c1snnc1-c1ccccc1	-100*	18µM*	/	/	20µM*
CC(=O)c1ccccc1NC(C(=O)Nc1c(C)cccc1C)C1CC1 (configuration not stated)	4	/	/	/	/
Fc1ccc(F)c(Nc2c3c(nc4ccc(Cl)cc24)CCC3)c1	-69*	/	-4%	-17%	?
Cc1ccc2occ(/C=N/NC(=O)c3ccccc3O)c(=O)c2c1	-83*	?	/	/	10%
Cc1ccccc1NC(NC(=O)c1cccnc1)C(Cl)(Cl)Cl (configuration not stated)	-10	-10%	-8%	i	-1%
COCCNc1nnnc2c1sc1nc(N3CCOCC3)c3c(c12)CC(C)(C)OC3	-20	?	0%	-3%	-24%
Cc1ccccc1NC(=O)Cn1c(SCC(=O)Nc2ccc(F)cc2)nc2ccccc21	-64*	/	-22%	-10%	-16%
CCOc1ccc(CCNC(=O)CS(=O)(=O)Cc2nc(-c3ccccc3F)oc2C)cc1	-66*	10µM*	-20%	i	-28%
O=C(NC(c1ccccc1)c1cc(Cl)c2cccnc2c1O)c1cccnc1 (configuration not stated)	-100*	-13%	/	/	/
N#C/C(=C\C=C\c1ccccc1[N+](=O)[O-])C(=O)NC1CCCCC1	/	?	?	?	25µM*
Cc1nc(N2CCN(C(=O)c3ccco3)CC2)c2c3c(sc2n1)CCCC3	-25	2.8µM*	-22%	?	/
Cn1nnnc1Sc1ncnc2scc(-c3cccc(S(C)(=O)=O)c3)c12	-5	/	/	/	-24%
COc1ccc(C2=NOC(C(=O)Nc3cc(C)on3)C2)cc1 (configuration not stated)	52	12%	1%	-24%	-20%
Cc1ccc2cc(/C=N/NC(=O)c3ccccc3O)c(Cl)nc2c1	5	5%	-5%	-13%	?
SMILES	HCMV inh	HCV inh	VACV Venus inh	Vaccinia mCherry	FMDV antiviral
O=S(=O)(c1ccccc1)N1CCC[C@@]2(CCN(c3ccncc3)C2)C1	/	/	/	/	-13%
CC1OC2CC(=O)OC2C2=C1C(=O)c1c(O)cccc1C2=O (configuration not stated)	-106*	/	/	/	/
Cc1cc(C(=O)Cn2ncc(Cl)c(Cl)c2=O)c(C)n1CC(F)(F)F	-100*	?	14µM*	?	?
CCOc1ccc(/C=N/Nc2ccc(Cl)nn2)c(O)c1	-82*	-19%	?	?	16%
COc1cc2c(NC3CCN(C)CC3)nc(N3CCCN(C)CC3)nc2cc1OCCCC(C)C	/	/	13µM*	?	/
O=C(CCC1N=C2c3ccccc3N=C(SCc3ccccc3F)N2C1=O)NC1CCCCC1 (configuration not stated)	-27	/	-3%	-12%	-22%
